# Reference: PubChem BioAssay (EPA / NIEHS)
# Activity calls are given as the source filed them. The calls were made as follows: active = hit-call score of the fitted dose curve at least 0.9, where 1 is the maximum; inactive = score below 0.9.
# Columns and labels:
# [1] = biological target: Bile acid receptor (Homo sapiens) (UniProt Q96RI1); assay: ATG_IR1_CIS: Attagene CIS-FACTORIAL HepG2 Assay for human Nuclear Receptor Subfamily 1 Group H Member 4 (NR1H4), IR1 submotif (AID 2282946); details: IR1 reporter transcription, actives raise or lower the signal
# Sequence of Bile acid receptor (Homo sapiens) (Q96RI1 whole entry, looked up): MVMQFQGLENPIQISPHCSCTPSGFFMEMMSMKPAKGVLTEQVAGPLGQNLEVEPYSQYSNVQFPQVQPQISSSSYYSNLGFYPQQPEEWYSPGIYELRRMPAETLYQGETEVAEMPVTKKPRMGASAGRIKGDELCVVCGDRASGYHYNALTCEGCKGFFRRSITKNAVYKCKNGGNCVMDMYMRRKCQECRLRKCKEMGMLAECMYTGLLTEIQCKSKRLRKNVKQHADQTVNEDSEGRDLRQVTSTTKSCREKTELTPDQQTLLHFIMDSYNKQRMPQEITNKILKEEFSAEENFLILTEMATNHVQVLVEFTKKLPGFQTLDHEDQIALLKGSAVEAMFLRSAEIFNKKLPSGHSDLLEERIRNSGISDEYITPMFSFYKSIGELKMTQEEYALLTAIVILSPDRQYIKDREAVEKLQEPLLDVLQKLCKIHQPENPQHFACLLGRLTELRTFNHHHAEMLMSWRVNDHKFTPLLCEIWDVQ
# Method in brief: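 Transient MRTU transfection, HepG2; 24 h dosing; RNA → RT-PCR → 6-FAM primer extension → HpaI digest → capillary electrophoresis fluorescence. Gain/loss of signal fitted relative to DMSO.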
# [2] = ATG_GRE_CIS: Attagene CIS-FACTORIAL HepG2 Assay for human Glucocorticoid Response Elements (GRE) (AID 2282947); details: HepG2 GRE cis-reporter, Attagene multiplex mRNA; actives raise or lower the signal
# Method in brief: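 HepG2 cells transiently transfected with multiple cis-promoter reporter units measure endogenous TF activity; 24 h compound exposure. Reporter mRNA quantified by RT-PCR, FAM labelling, HpaI digestion and capillary electrophoresis; bidirectional fit vs DMSO baseline.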
# [3] = ATG_ISRE_CIS: Attagene CIS-FACTORIAL HepG2 Assay for human Interferon Regulatory Factor 1 (IRF1) binding to an Interferon-Stimulated Response Element (ISRE) (AID 2282948); details: HepG2 ISRE cis-reporter (Attagene), mRNA transcription readout; actives raise or lower the signal
# Method in brief: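 Transfected HepG2 (multiple reporter transcription units, cis elements) dosed 24 h. RNA → oligo(dT) RT → PCR → 6-FAM primer extension → HpaI → CE. DMSO = negative control/baseline.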
# [4] = ATG_M_32_CIS: Attagene CIS-FACTORIAL HepG2 Assay for M32 Transcription Factor (Internal Marker) (AID 2282949); details: HepG2 Attagene cis-factorial M32 reporter, mRNA; actives raise or lower the signal;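 also: background control marker of the multiplexed CIS panel rather than a real target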
# Method in brief: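 Following 24 h chemical exposure of HepG2 cells transiently expressing cis-promoter reporter constructs, reporter transcript levels were determined by RT-PCR with fluorescent labelling and capillary electrophoresis, then fitted bidirectionally against DMSO.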
# [5] = ATG_M_06_CIS: Attagene CIS-FACTORIAL HepG2 Assay for M06 Transcription Factor (Internal Marker) (AID 2282950); details: HepG2 Attagene CIS-FACTORIAL M06 internal marker reporter; actives raise or lower the signal
# Method in brief: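 Cells (HepG2, transiently carrying cis-driven reporter units) receive chemical for 24 h before RNA isolation. Reporter cDNA is PCR-amplified, FAM-labelled by primer extension, HpaI-digested and sized on a capillary analyser.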
# [6] = biological target: Hypoxia-inducible factor 1-alpha (Homo sapiens) (UniProt Q16665); assay: ATG_HIF1a_CIS: Attagene CIS-FACTORIAL HepG2 Assay for human Hypoxia Inducible Factor 1 (HIF1A) (AID 2282951); details: HepG2 Attagene cis-factorial HIF1a reporter transcription; actives raise or lower the signal
# Sequence of Hypoxia-inducible factor 1-alpha (Homo sapiens) (Q16665 whole entry, looked up): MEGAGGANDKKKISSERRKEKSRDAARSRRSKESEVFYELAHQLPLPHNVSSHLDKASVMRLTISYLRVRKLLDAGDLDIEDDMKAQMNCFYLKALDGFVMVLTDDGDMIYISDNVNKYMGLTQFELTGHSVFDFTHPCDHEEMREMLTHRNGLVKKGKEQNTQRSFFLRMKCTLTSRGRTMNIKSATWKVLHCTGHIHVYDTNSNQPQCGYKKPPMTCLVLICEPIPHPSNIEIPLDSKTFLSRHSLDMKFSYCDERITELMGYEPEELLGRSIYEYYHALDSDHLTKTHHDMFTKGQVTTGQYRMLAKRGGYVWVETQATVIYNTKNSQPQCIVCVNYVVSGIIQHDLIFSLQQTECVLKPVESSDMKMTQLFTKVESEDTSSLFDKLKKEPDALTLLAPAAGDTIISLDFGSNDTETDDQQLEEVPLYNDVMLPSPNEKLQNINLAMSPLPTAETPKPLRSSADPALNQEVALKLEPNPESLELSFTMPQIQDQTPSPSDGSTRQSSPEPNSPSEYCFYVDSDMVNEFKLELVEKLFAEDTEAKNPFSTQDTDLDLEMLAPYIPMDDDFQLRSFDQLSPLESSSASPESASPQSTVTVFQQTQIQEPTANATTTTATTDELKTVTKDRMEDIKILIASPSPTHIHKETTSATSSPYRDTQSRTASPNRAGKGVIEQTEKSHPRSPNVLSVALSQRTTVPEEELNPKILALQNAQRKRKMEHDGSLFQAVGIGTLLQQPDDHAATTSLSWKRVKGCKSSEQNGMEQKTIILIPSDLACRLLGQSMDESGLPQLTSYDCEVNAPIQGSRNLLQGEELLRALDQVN
# Method in brief: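 Dosed 24 h, transfected HepG2 cells yielded total RNA whose reporter transcripts were RT-PCR-amplified and sized by capillary electrophoresis using fluorescent labelling; DMSO defined baseline, with gain and loss of signal both fitted.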
# [7] = biological target: Hepatocyte nuclear factor 6 (Homo sapiens) (UniProt Q9UBC0); assay: ATG_HNF6_CIS: Attagene CIS-FACTORIAL HepG2 Assay for human Hepatocyte Nuclear Factor 6 (HNF6) (AID 2282952); details: HepG2 Attagene cis-factorial HNF6 reporter transcription; actives raise or lower the signal
# Sequence of Hepatocyte nuclear factor 6 (Homo sapiens) (Q9UBC0 whole entry, looked up, the tested form may be a part): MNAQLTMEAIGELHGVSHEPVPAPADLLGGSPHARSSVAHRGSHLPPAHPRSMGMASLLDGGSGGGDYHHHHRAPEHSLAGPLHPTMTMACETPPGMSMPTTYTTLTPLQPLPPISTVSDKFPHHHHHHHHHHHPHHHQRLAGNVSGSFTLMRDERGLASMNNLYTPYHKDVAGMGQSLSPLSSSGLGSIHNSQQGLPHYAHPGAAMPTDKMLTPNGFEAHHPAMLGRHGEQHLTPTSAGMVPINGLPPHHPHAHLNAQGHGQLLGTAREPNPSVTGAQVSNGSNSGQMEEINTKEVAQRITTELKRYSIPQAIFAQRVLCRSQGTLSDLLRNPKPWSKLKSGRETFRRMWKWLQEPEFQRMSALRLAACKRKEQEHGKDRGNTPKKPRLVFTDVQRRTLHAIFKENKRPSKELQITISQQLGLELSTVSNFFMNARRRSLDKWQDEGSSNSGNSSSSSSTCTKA
# Method in brief: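 HepG2 cells transiently transfected with cis-element-driven multiplexed reporter units measuring endogenous transcription factor activity. After 24 h exposure, reporter mRNA quantified by RT-PCR, FAM-labelled fragments and capillary electrophoresis; bidirectional fitting versus DMSO.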
# [8] = biological target: Heat shock factor protein 1 (Homo sapiens) (UniProt Q00613); assay: ATG_HSE_CIS: Attagene CIS-FACTORIAL HepG2 Assay for human Heat Shock Transcription Factor 1 (HSE) (AID 2282953); details: HepG2 HSE cis-reporter, Attagene RNA transcription; actives raise or lower the signal
# Sequence of Heat shock factor protein 1 (Homo sapiens) (Q00613 whole entry, looked up): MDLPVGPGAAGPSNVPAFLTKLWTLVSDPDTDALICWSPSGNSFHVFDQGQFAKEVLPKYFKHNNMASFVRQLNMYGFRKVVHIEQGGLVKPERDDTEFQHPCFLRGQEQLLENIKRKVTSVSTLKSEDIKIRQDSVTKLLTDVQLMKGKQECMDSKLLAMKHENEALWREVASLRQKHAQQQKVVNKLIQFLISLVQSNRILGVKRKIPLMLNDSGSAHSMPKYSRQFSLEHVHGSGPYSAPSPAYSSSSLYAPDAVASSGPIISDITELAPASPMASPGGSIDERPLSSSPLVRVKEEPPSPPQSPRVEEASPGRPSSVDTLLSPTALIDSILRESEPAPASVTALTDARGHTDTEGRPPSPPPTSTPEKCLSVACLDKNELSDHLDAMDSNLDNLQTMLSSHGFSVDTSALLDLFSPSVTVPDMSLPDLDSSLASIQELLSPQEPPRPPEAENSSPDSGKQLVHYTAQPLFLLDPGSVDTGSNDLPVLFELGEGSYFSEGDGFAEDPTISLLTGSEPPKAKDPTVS
# Method in brief: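 Liver-derived HepG2 cells carry transiently introduced multiple reporter units governed by cis promoters. Reporter RNA measured 24 h post-dose through reverse transcription, PCR amplification, fluorescent labelling and capillary electrophoresis, normalised to DMSO.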
# [9] = ATG_PBREM_CIS: Attagene CIS-FACTORIAL HepG2 Assay for human Phenobarbital-responsive Enhancer Module (PBREM) (AID 2282955); details: HepG2 PBREM cis-reporter, Attagene multiplexed transcription; actives raise or lower the signal
# Method in brief: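 Transfected liver-derived HepG2 cells exposed 24 h; PBREM reporter transcript quantified via RT-PCR and capillary electrophoresis, with activity in either direction referenced to DMSO.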
# [10] = biological target: Paired box protein Pax-6 (Homo sapiens) (UniProt P26367); assay: ATG_Pax6_CIS: Attagene CIS-FACTORIAL HepG2 Assay for human Paired Box 6 (PAX6) (AID 2282956); details: HepG2 CIS-FACTORIAL PAX6 reporter transcription, RNA readout; actives raise or lower the signal
# Sequence of Paired box protein Pax-6 (Homo sapiens) (P26367 whole entry, looked up): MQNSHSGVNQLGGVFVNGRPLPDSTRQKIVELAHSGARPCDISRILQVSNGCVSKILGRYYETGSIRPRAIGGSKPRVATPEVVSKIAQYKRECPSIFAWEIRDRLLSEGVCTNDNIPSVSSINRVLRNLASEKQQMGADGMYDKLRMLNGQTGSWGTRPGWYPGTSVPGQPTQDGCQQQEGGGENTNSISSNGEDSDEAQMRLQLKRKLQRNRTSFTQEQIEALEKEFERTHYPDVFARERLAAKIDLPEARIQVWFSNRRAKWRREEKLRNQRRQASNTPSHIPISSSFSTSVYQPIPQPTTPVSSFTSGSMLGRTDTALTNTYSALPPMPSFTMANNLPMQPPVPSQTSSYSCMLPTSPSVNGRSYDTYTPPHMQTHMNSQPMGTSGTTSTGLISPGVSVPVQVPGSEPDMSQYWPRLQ
# Method in brief: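 Transient MRTU transfection of HepG2 → compound exposure 24 h → TriZol RNA, oligo(dT) RT → PCR, 6-FAM primer extension, HpaI cut → capillary electrophoresis; activity fitted both directions against DMSO.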
# [11] = ATG_PXRE_CIS: Attagene CIS-FACTORIAL HepG2 Assay for human Pregnane X Receptor Element (PXRE) (AID 2282957); details: HepG2 Attagene CIS-FACTORIAL PXRE reporter, mRNA; actives raise or lower the signal
# Method in brief: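 HepG2 cells transiently transfected with cis-element-driven multiplexed reporter units; after 24 h chemical exposure, reporter mRNA measured by RT-PCR, 6-FAM labelling, HpaI digestion and capillary electrophoresis. Bidirectional fitting relative to DMSO.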
# [12] = ATG_RORE_CIS: Attagene CIS-FACTORIAL HepG2 Assay for human RAR-related Orphan Receptor Element (RORE) (AID 2282959); details: HepG2 Attagene cis-factorial RORE reporter, mRNA; actives raise or lower the signal
# Method in brief: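 Transiently transfected HepG2 reporter cells were treated 24 h. Reporter transcripts were detected by RT-PCR and capillary electrophoresis, with bidirectional fitting against DMSO.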
# [13] = ATG_Sox_CIS: Attagene CIS-FACTORIAL HepG2 Assay for human SRY-box transcription factor (SOX) (AID 2282960); details: HepG2 Attagene cis-factorial SOX reporter, mRNA; actives raise or lower the signal
# Method in brief: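 Gain- or loss-of-signal endpoint, fitted bidirectionally with DMSO as negative control. Based on reporter mRNA from transfected HepG2 cells harvested 24 h post-treatment and quantified via RT-PCR and capillary electrophoresis.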
# [14] = biological target: Transcription factor Sp1 (Homo sapiens) (UniProt P08047); assay: ATG_Sp1_CIS: Attagene CIS-FACTORIAL HepG2 Assay for human Specificity Protein 1 (Sp1) (AID 2282961); details: HepG2 Sp1 cis-reporter transcription, actives raise or lower the signal
# Sequence of Transcription factor Sp1 (Homo sapiens) (P08047 whole entry, looked up, the tested form may be a part): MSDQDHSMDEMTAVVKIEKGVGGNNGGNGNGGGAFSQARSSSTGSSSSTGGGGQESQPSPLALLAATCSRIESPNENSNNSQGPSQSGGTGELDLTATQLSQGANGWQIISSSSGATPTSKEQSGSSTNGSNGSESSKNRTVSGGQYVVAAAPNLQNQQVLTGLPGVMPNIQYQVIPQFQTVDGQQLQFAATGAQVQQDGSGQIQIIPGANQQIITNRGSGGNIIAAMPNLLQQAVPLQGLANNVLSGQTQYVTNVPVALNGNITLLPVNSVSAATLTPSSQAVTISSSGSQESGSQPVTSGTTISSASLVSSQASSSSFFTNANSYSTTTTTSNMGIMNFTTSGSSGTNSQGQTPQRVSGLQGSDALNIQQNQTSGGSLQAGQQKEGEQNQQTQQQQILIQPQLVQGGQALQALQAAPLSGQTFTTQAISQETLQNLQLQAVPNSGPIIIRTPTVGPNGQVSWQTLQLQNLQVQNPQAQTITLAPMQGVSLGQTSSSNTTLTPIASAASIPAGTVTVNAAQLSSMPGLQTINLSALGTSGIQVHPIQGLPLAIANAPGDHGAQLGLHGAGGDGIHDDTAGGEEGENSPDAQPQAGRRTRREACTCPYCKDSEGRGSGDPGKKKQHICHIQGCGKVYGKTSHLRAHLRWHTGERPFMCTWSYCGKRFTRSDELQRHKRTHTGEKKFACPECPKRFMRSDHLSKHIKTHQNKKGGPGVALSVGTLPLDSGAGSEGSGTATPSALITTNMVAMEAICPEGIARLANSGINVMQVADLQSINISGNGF
# Method in brief: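 Endpoint reflects endogenous Sp1 transcriptional activity, not an exogenous fusion protein: HepG2 cells with transfected cis-regulated reporters, 24 h dosing, RT-PCR/capillary electrophoresis mRNA read-out, DMSO-normalised bidirectional fit.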
# [15] = ATG_SREBP_CIS: Attagene CIS-FACTORIAL HepG2 Assay for human Sterol Regulatory Element Binding (SREBP) (AID 2282962); details: HepG2 Attagene cis-factorial SREBP reporter, mRNA; actives raise or lower the signal
# Method in brief: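 Transfected HepG2 (cis-regulated reporter library, endogenous TFs) → compound 24 h → total RNA → oligo(dT) RT → reporter-specific PCR → FAM primer extension, HpaI cut → CE fluorescence. Fit bidirectional vs DMSO.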
# [16] = biological target: Signal transducer and activator of transcription 3 (Homo sapiens) (UniProt P40763); assay: ATG_STAT3_CIS: Attagene CIS-FACTORIAL HepG2 Assay for human Signal Transducer and Activator of Transcription 3 (STAT3) (AID 2282963); details: HepG2, Attagene cis-factorial STAT3 reporter transcription; actives raise or lower the signal
# Sequence of Signal transducer and activator of transcription 3 (Homo sapiens) (P40763 whole entry, looked up): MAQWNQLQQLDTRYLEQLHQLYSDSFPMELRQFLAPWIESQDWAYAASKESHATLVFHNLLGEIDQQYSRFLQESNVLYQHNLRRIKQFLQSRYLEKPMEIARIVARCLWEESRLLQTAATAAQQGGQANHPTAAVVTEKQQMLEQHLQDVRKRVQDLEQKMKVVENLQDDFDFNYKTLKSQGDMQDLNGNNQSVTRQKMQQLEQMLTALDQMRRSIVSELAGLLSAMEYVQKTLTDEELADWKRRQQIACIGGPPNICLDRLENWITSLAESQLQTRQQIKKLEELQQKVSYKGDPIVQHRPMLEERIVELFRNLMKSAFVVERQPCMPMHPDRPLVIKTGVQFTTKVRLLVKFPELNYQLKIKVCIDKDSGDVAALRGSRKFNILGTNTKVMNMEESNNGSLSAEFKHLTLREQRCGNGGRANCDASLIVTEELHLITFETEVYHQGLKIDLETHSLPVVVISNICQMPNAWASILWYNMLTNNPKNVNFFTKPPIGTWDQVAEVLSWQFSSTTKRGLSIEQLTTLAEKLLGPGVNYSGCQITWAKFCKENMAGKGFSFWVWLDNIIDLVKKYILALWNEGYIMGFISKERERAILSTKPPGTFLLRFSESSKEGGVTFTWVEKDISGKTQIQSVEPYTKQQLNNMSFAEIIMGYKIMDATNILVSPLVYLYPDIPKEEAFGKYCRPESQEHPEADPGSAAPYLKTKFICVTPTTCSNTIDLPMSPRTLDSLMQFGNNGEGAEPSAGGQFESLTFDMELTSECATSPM
# Method in brief: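 HepG2 cells transiently transfected with cis-element-driven multiple reporter transcription units; after 24 h chemical exposure, reporter mRNA measured by RT-PCR, 6-FAM primer-extension labelling, HpaI digestion and capillary electrophoresis. Bidirectional fitting versus DMSO baseline.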
# [17] = ATG_TA_CIS: Attagene CIS-FACTORIAL HepG2 Assay for human TA Basal Promoter (AID 2282964); details: HepG2 Attagene CIS-factorial TA basal promoter reporter; actives raise or lower the signal
# Method in brief: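 Background internal-marker endpoint from a 52-component HepG2 cis-reporter panel. Cells treated 24 h; reporter transcripts quantified via RT-PCR and CE fluorescence against DMSO baseline.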
# [18] = ATG_MRE_CIS: Attagene CIS-FACTORIAL HepG2 Assay for human Metal Responsive Element (MRE) (AID 2282954); details: HepG2 MRE cis-reporter transcription, Attagene multiplex; actives raise or lower the signal
# Method in brief: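 HepG2 cells transiently transfected with multiple cis-element reporter units measure endogenous MTF1-driven transcription. After 24 h compound exposure, reporter mRNA is quantified by RT-PCR with 6-FAM labelling, HpaI digestion and capillary electrophoresis; bidirectional fits versus DMSO.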
# [19] = ATG_PPRE_CIS: Attagene CIS-FACTORIAL HepG2 Assay for human Peroxisome Proliferator-activated Response Element (PPRE) (AID 2282958); details: HepG2 PPRE cis-element reporter, Attagene transcription factor profiling; actives raise or lower the signal
# Method in brief: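 Measured endpoint: PPRE-controlled reporter mRNA, detected by RT-PCR and capillary electrophoresis fluorescence, from transiently transfected HepG2 cells 24 h after dosing. Curves fitted in both directions using DMSO baseline.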
# [20] = ATG_TCF_b_cat_CIS: Attagene CIS-FACTORIAL HepG2 Assay for human T-Cell-Factor with beta-catenin (TCF/b-cat) (AID 2282965); details: HepG2 TCF/beta-catenin cis-reporter transcription, actives raise or lower the signal
# Method in brief: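 HepG2 cells transiently transfected with multiple cis-promoter-regulated reporter transcription units, so endogenous transcription factor activity is measured. Reporter mRNA read 24 hours after dosing by RT-PCR, fluorescent labelling and capillary electrophoresis; bidirectional fitting against DMSO.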
smiles,measurement,setting,value
O=C1c2cccc(O)c2C(=O)c2c(O)cc(CO)cc21,outcome,[1],inactive
same,outcome,[2],inactive
same,outcome,[3],inactive
same,outcome,[4],inactive
same,outcome,[5],inactive
same,AC50,[6],24 µM (active)
same,outcome,[7],inactive
same,outcome,[8],inactive
same,outcome,[9],inactive
same,outcome,[10],inactive
same,AC50,[11],8.72 µM (active)
same,outcome,[12],inactive
same,outcome,[13],inactive
same,outcome,[14],inactive
same,outcome,[15],inactive
same,outcome,[16],inactive
same,outcome,[17],inactive
C[Si](C)(C)O[Si](O)(O)O,outcome,[1],inactive
same,outcome,[2],inactive
same,outcome,[3],inactive
same,outcome,[4],inactive
same,outcome,[5],inactive
same,outcome,[6],inactive
same,outcome,[7],inactive
same,outcome,[8],inactive
same,outcome,[18],inactive
same,outcome,[10],inactive
same,AC50,[11],26.9 µM (active)
same,outcome,[19],inactive
same,outcome,[12],inactive
same,outcome,[13],inactive
same,outcome,[14],inactive
same,outcome,[15],inactive
same,outcome,[16],inactive
same,outcome,[17],inactive
same,outcome,[20],inactive
C=C1[C@H]2CC[C@@H]3[C@H]2C(C)(C)CCC[C@]13C,outcome,[1],inactive
same,outcome,[2],inactive
same,outcome,[3],inactive
same,outcome,[4],inactive
same,outcome,[5],inactive
same,outcome,[6],inactive
same,outcome,[7],inactive
same,outcome,[8],inactive
same,outcome,[9],inactive
same,outcome,[10],inactive
same,AC50,[11],5.34 µM (active)
same,outcome,[19],inactive
same,outcome,[13],inactive
same,outcome,[14],inactive
same,outcome,[15],inactive
same,outcome,[16],inactive
same,outcome,[17],inactive
CC(C)(C)c1n[nH]c(=O)n(N)c1=O,outcome,[1],inactive
same,outcome,[2],inactive
same,outcome,[3],inactive
same,outcome,[4],inactive
same,outcome,[5],inactive
same,outcome,[6],inactive
same,outcome,[7],inactive
same,outcome,[8],inactive
same,outcome,[18],inactive
same,outcome,[10],inactive
same,outcome,[11],inactive
same,outcome,[19],inactive
same,outcome,[12],inactive
same,outcome,[13],inactive
same,outcome,[14],inactive
same,outcome,[15],inactive
same,outcome,[16],inactive
same,outcome,[17],inactive
same,outcome,[20],inactive
NC(=O)c1ccccc1O,outcome,[1],inactive
same,outcome,[2],inactive
same,outcome,[3],inactive
same,outcome,[4],inactive
same,outcome,[5],inactive
same,outcome,[6],inactive
same,outcome,[7],inactive
same,outcome,[18],inactive
same,outcome,[10],inactive
same,outcome,[11],inactive
same,outcome,[19],inactive
same,outcome,[12],inactive
same,outcome,[13],inactive
same,outcome,[15],inactive
same,outcome,[16],inactive
same,outcome,[20],inactive
CCOC(=O)c1ccccc1C(=C1C=C(Br)C(=O)C(Br)=C1)c1cc(Br)c(O)c(Br)c1,AC50,[1],62.5 µM (active)
same,outcome,[2],inactive
same,AC50,[3],28.8 µM (active)
same,outcome,[4],inactive
same,outcome,[5],inactive
same,AC50,[6],35.8 µM (active)
same,AC50,[8],20.6 µM (active)
same,AC50,[18],26.2 µM (active)
same,AC50,[10],39.3 µM (active)
same,outcome,[11],inactive
same,AC50,[19],19.8 µM (active)
same,outcome,[12],inactive
same,outcome,[13],inactive
same,AC50,[14],20.7 µM (active)
same,outcome,[15],inactive
same,outcome,[16],inactive
same,outcome,[17],inactive
same,AC50,[20],24.8 µM (active)
c1ccc2c(c1)ccc1cc3c(ccc4ccccc43)cc12,outcome,[1],inactive
same,outcome,[2],inactive
same,outcome,[3],inactive
same,outcome,[4],inactive
same,outcome,[5],inactive
same,AC50,[6],0.364 µM (active)
same,outcome,[7],inactive
same,outcome,[18],inactive
same,outcome,[10],inactive
same,outcome,[11],inactive
same,outcome,[12],inactive
same,outcome,[13],inactive
same,outcome,[14],inactive
same,outcome,[15],inactive
same,outcome,[16],inactive
same,outcome,[17],inactive
same,outcome,[20],inactive
CC(=O)OC(C)C,outcome,[1],inactive
same,outcome,[2],inactive
same,outcome,[3],inactive
same,outcome,[5],inactive
same,outcome,[6],inactive
same,outcome,[7],inactive
same,outcome,[8],inactive
same,outcome,[18],inactive
same,outcome,[10],inactive
same,AC50,[11],100 µM (active)
same,outcome,[19],inactive
same,outcome,[12],inactive
same,outcome,[13],inactive
same,outcome,[14],inactive
same,outcome,[15],inactive
same,outcome,[16],inactive
same,outcome,[17],inactive
same,outcome,[20],inactive
